Source: PubChem (National Center for Advancing Translational Sciences (NCATS))
Hits are enriched below; roughly 11% of the tested compounds scored in any of these assays.
NPR1 antag – Natriuretic polypeptide receptor (hNpr1) antagonism - Primary qHTS | actives 1.6% (n = 76,000) | AID 1347048, 2019 | HEK293 hNpr1 GloSensor cGMP, ANP-stimulated luminescence | Atrial natriuretic peptide receptor 1 (Homo sapiens), P16066 | Potency, µM (titrated, usually from 46.3 µM), most hits filed as inhibitors; calls by dose curve; also: nearly all actives have a fitted effect of over 60% in size
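Compound pre-incubated 30 min at room temperature on GloSensor-loaded HEK293 cells stably carrying hNpr1 and the pGS-40F cGMP biosensor. Stimulation uses hNppA at 0.1 nM final; luminescence is taken at baseline and 20 min post-agonist.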
FLuc inh – Firefly luciferase inhibition profiling of diverse chemical library using quantitative high-throughput screening; purified P. pyralis luciferase, luminescence, biochemical; Potency, µM (titrated, usually from 115 µM), most hits filed as inhibitors; actives 2.5% (n = 76,000); also: nearly all actives have a fitted effect of over 65% in size
Target sequence (P08659 whole entry, looked up): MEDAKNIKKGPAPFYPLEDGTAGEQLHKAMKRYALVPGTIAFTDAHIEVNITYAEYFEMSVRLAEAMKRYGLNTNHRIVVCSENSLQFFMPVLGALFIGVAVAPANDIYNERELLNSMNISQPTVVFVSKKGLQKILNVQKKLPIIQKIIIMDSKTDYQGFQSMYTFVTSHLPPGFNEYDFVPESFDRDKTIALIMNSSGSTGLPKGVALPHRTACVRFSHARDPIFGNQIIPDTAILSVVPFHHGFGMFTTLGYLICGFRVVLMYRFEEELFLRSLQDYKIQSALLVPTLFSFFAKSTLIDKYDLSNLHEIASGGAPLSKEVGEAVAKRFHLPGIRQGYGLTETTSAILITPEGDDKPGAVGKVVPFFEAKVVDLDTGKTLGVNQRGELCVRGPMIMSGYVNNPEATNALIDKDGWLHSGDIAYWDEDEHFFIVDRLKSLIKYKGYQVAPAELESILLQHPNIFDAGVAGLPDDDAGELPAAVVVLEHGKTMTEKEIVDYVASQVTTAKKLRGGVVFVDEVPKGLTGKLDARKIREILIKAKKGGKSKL
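Inhibitors were tested against purified firefly luciferase in a biochemical, low-substrate format (both substrates at 10uM) and luminescence measured with a CCD imager.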
3T3 cytotox – Cytotoxic Profiling in NIH 3T3 Cell Line of Diverse Libraries Using Quantitative High-Throughput Screening; AID 1345082, 2018; Potency, µM (top dose mostly 96.7 µM), usual class: inhibitors; actives 4.3% (n = 94,000); NIH 3T3 viability, CellTiter-Glo ATP luminescence, 48-72 h; also: nearly all actives have a fitted effect of over 55% in size
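Mouse fibroblast NIH 3T3 cells, 400 per well, received compound via pintool and were incubated for 48 or 72 hr prior to CellTiter-Glo ATP luminescence measurement.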
HEK cytotox – Cytotoxic Profiling in HEK 293 Cell Line of Diverse Libraries Using Quantitative High-Throughput Screening. actives 6.6% (n = 94,000). HEK 293 viability, ATP luminescence (CellTiter-Glo), 48-72 h. Potency, µM (top dose mostly 115 µM), most hits filed as inhibitors; also: nearly all actives have a fitted effect of over 60% in size
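qHTS cytotoxicity; HEK 293, 250 cells/well; compound pinned; 48 or 72 hr, 37 degree Celsius, 5% CO2, 95% humidity; CellTiter-Glo, 10 min RT; luminescence (ATP).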
Npr1 antag conf – Natriuretic polypeptide receptor (hNpr1) antagonism - Confirmation | shares compounds with NPR1 antag | HEK293 hNpr1 cGMP GloSensor luminescence, ANP-stimulated | Potency, µM (series often up to 57.6 µM), actives largely listed as inhibitors | actives 76% (n = 1,400) | AID 1347044, 2019; calls by dose curve; also: nearly all actives have a fitted effect of over 70% in size
Npr2 selectivity – Natriuretic polypeptide receptor (hNpr2) antagonism - Subtype selectivity assay; shares compounds with NPR1 antag; HEK293 hNpr2 GloSensor cGMP luminescence, CNP-stimulated; Potency, µM (titrated, usually from 57.6 µM), actives largely listed as inhibitors; actives 67% (n = 1,400); calls by dose curve; also: nearly all actives have a fitted effect of over 70% in size
FLuc inh counter – Natriuretic polypeptide receptor (hNpr1) antagonism - Confirmation firefly luciferase (FLuc) inhibition counterscreen; actives 0.7% (n = 1,400); shares compounds with NPR1 antag; purified FLuc enzyme, luminescence, Km substrate; Potency, µM (top dose mostly 57.6 µM), actives largely listed as inhibitors; AID 1347047, 2019
GloSensor cGMP – Natriuretic polypeptide receptor (hNpr1) antagonism - Counterscreen GloSensor control cell line. shares compounds with NPR1 antag. HEK293 GloSensor cGMP, SNP-stimulated, luminescence. Potency, µM (top dose mostly 57.6 µM), hits mostly inhibitors. actives 69% (n = 1,400). AID 1347051, 2019; calls by dose curve; also: nearly all actives have a fitted effect of over 70% in size
Numbers stand for hits. Unless noted, calls follow the shape of the dose curve; as a rule, active = well fitted curve in the direction sought with a large enough effect; inconclusive = small, poorly fitted or top-dose-only effect, or another doubt; inactive = no such curve, though single readings can be large; an effect the other way counts as inactive or inconclusive.

Results for O=C(c1ccccc1)N1CCN(c2cc(-c3ccc(Cl)cc3)[nH]n2)CC1 ?
NPR1 antag: inconclusive; FLuc inh: inactive; 3T3 cytotox: inconclusive; HEK cytotox: inconclusive; Npr1 antag conf: inconclusive; Npr2 selectivity: inconclusive; FLuc inh counter: inactive; GloSensor cGMP: inconclusive

Results for COc1ccc(CC2(CO)CCN(c3nccc(N)n3)CC2)cc1 ?
NPR1 antag: inactive; FLuc inh: inactive; 3T3 cytotox: inactive; HEK cytotox: inconclusive

Results for COc1cccc(-c2noc(CC3CCN(C(=O)c4cccc(Cl)c4)CC3)n2)c1 ?
NPR1 antag: 8.9µM; FLuc inh: inactive; 3T3 cytotox: inconclusive; HEK cytotox: inconclusive; Npr1 antag conf: 7.7µM; Npr2 selectivity: 11µM; FLuc inh counter: inactive; GloSensor cGMP: 7.7µM

How did CC1=C[C@@H](CN2CCC(O)CC2)[C@H](C(C)C)C[C@H]1Cc1nnc(-c2ccncc2)o1 do in these assays?
NPR1 antag: inactive; FLuc inh: inactive; 3T3 cytotox: inconclusive; HEK cytotox: inconclusive

What do the screens show for `COc1ccc(C(=O)Nc2ccc(-c3noc([C@@H]4CCCN4Cc4ccc(C(F)(F)F)cc4)n3)cn2)cc1`?
NPR1 antag: 11µM; FLuc inh: inactive; 3T3 cytotox: inconclusive; HEK cytotox: inconclusive; Npr1 antag conf: 11µM; Npr2 selectivity: 14µM; FLuc inh counter: inactive; GloSensor cGMP: 9.7µM

What do the screens show for `O=C(C1CCCC1)N1CCN(CCCn2nc3n(c2=O)CCCC3)CC1`?
3T3 cytotox: inactive; HEK cytotox: inactive

How did O=C(NC1CCCN(c2cc(-c3ccccc3)[nH]n2)C1)c1ccc(C(F)(F)F)cc1 (centres undefined) do in these assays?
NPR1 antag: inactive; FLuc inh: inactive; 3T3 cytotox: inconclusive; HEK cytotox: inconclusive

Results for O=C(Nc1ccc(Cl)cc1Cl)c1cn2c(n1)CN(C(=O)c1ccccc1)CC2 ?
3T3 cytotox: inconclusive; HEK cytotox: inconclusive; Npr1 antag conf: 22µM; Npr2 selectivity: 22µM; FLuc inh counter: inactive; GloSensor cGMP: 19µM

Results for O=C(Nc1ccccc1)N1CCN(C(=O)c2nc3cccnc3n(C3CC3)c2=O)CC1 ?
3T3 cytotox: inactive; HEK cytotox: inactive

How did COc1ccc(CNC(=O)c2cc3c(s2)CCN(C(=O)c2ccccc2)C3)cc1OC do in these assays?
NPR1 antag: 2.51µM; FLuc inh: inactive; 3T3 cytotox: inconclusive; HEK cytotox: inconclusive; Npr1 antag conf: 3.43µM; Npr2 selectivity: 4.85µM; FLuc inh counter: inactive; GloSensor cGMP: 3.06µM

Results for O=C(CCC1CCN(S(=O)(=O)c2ccc(F)cc2)CC1)NCc1nc2ccccc2[nH]1 ?
NPR1 antag: 11.2µM; FLuc inh: inactive; 3T3 cytotox: inactive; HEK cytotox: inconclusive; Npr1 antag conf: 19.3µM; Npr2 selectivity: 21.7µM; FLuc inh counter: inactive; GloSensor cGMP: 15.3µM

Results for Cc1cc(OCCN2CCOCC2)c(C)c2c1CC[C@@H]([C@H](C)C(=O)N1CCCCC1)C2 ?
NPR1 antag: 18µM; FLuc inh: inactive; 3T3 cytotox: inconclusive; HEK cytotox: 20µM; Npr1 antag conf: 40µM; Npr2 selectivity: 35µM; FLuc inh counter: inactive; GloSensor cGMP: inconclusive

How did O=C(NC1CC1)c1nc2sccn2c1-c1ccncc1 do in these assays?
3T3 cytotox: inactive; HEK cytotox: inactive

How did O=C(Nc1cccc(F)c1)N1Cc2[nH]cnc2C[C@H]1c1nc(-c2ccc3c(c2)OCO3)no1 do in these assays?
NPR1 antag: inactive; FLuc inh: inactive; 3T3 cytotox: inconclusive; HEK cytotox: inconclusive

How did C(=C\c1ccccc1)/CN1CCN(Cc2nc(COc3ccccc3)no2)CC1 do in these assays?
NPR1 antag: inactive; FLuc inh: inactive; 3T3 cytotox: inconclusive; HEK cytotox: inconclusive; Npr1 antag conf: inconclusive; Npr2 selectivity: inactive; FLuc inh counter: inactive; GloSensor cGMP: inconclusive

How did O=C(NCc1ccc2c(c1)OCO2)c1csc(N2CCN(c3ccc(F)cc3)CC2)n1 do in these assays?
NPR1 antag: 10µM; FLuc inh: inactive; 3T3 cytotox: inconclusive; HEK cytotox: 28µM; Npr1 antag conf: 8.6µM; Npr2 selectivity: 11µM; FLuc inh counter: inactive; GloSensor cGMP: 9.7µM

Results for CC1(COc2ccccc2)COc2ccc(C(=O)N3CCOCC3c3ccncc3)cc2N1 (centres undefined) ?
NPR1 antag: inactive; FLuc inh: inactive; 3T3 cytotox: inconclusive; HEK cytotox: inconclusive; Npr1 antag conf: inconclusive; Npr2 selectivity: inconclusive; FLuc inh counter: inactive; GloSensor cGMP: inconclusive

How did COc1ccc(C2Cn3nnc(C(=O)N4CCN(C(=O)CCc5ccccc5)CC4)c3CO2)cc1 (centres undefined) do in these assays?
NPR1 antag: inconclusive; FLuc inh: inactive; 3T3 cytotox: inactive; HEK cytotox: inconclusive; Npr1 antag conf: 24.3µM; Npr2 selectivity: inconclusive; FLuc inh counter: inactive; GloSensor cGMP: 21.7µM

How did Cc1ccc(C(=O)N2CCOc3ccc(NC(=O)C4CC4)cc3C2)cn1 do in these assays?
3T3 cytotox: inactive; HEK cytotox: inactive

Results for O=C(c1ccc(F)c(Cl)c1)N1CCC(Cc2nc(-c3cnccn3)no2)CC1 ?
NPR1 antag: inconclusive; FLuc inh: inactive; 3T3 cytotox: 31.6µM; HEK cytotox: inconclusive; Npr1 antag conf: 21.7µM; Npr2 selectivity: inconclusive; FLuc inh counter: inactive; GloSensor cGMP: 19.3µM

How did Clc1cnccc1CN1CCNc2cnc(-c3ccccc3)cc2C1 do in these assays?
NPR1 antag: 28µM; FLuc inh: inactive; 3T3 cytotox: inconclusive; HEK cytotox: inconclusive; Npr1 antag conf: 31µM; Npr2 selectivity: 35µM; FLuc inh counter: inactive; GloSensor cGMP: 31µM

Results for O=C(NCc1ccc(Cl)cc1)C1CN(C2CCCC2)C(=O)N1 (centres undefined) ?
3T3 cytotox: inactive; HEK cytotox: inactive
